{
  "source": "PubChem BioAssay (NCI)",
  "note": "The panel holds about 83,000 compounds, 20% with a hit somewhere; the sample as a whole holds those more often.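 Percent growth is the endpoint: 0 to 100 indicates growth inhibition (40 means 60% inhibition), 0 means no net growth, and negative values indicate cell death.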 Values without a mark were called inactive. Activity calls are given as the source filed them.",
  "data": [
    {"system": "NCI-H460 lung", "assay": "NCI-60 one-dose screen, 48 h (100 = growth as untreated, 0 = no growth, -100 = all killed)", "conditions": "10 µM unless noted", "protocol": "Growth inhibition of the NCI-H460 human Non-Small Cell Lung tumor cell line is measured as a screen for anti-cancer activity. Cells are grown in 96 well plates and exposed to the test compound for 48 hours. Compounds are tested at a single concentration, which is 10^-5 M for most compounds. The reported endpoint is percent growth (GI% or GIPRCNT), where numbers from 0 - 100% represent growth inhibition, and numbers from -100% - 0 represent cell death. For example, a value of 40 represents 60% growth inhibition. A value of 0 means no net growth occurred over the course of the experiment. A value of -40 indicates 40% of cells at the beginning of the experiment died by the end of the experiment. A value of -100 means all cells are dead at the end of the experiment.\nNCI-60 Human Tumor Cell Lines Screen was performed using the standard one-dose NCI protocol, which is described in more detail at https://dtp.cancer.gov/discovery_development/nci-60/default.htm.\nCompounds with GIPRCNT values below 10 were considered active. Activity score was based on GIPRCNT using the following formula: […]\nScore is 0 for GIPRCNT values of 100 or above, 50 for GIPRCNT values of 0, and 100 for GIPRCNT values of -100.", "values": [
      {"smiles": "Cc1nnc2c(Cc3ccccc3)nc3ccccc3n12", "growth": "100%"},
      {"smiles": "CC(C)(C)c1ccc(NS(=O)(=O)c2ccc3nc(NC(=O)c4cnccn4)[nH]c3c2)cc1", "growth": "6.16% (active)"},
      {"smiles": "CC(=O)Nc1ccc(-n2cnc3cc(-c4ccc(OCCN5CCCCC5)cc4)ccc32)cc1", "growth": "4.54% (active)"},
      {"smiles": "COc1ccc(-c2nc3sccn3c2/C=C/C(=O)c2ccc3c(c2)OCO3)cc1", "growth": "108%"},
      {"smiles": "C=C1C(=O)O[C@H]2[C@H]1CC/C(CNS(=O)(=O)c1cccc3ccccc13)=C\\CC[C@@]1(C)O[C@@H]21", "growth": "73.8%"},
      {"smiles": "O=[N+]([O-])c1ccc(N=Nc2cc(S(=O)(=O)O)c3cccc(S(=O)(=O)O)c3c2O)cc1", "growth": "116%"},
      {"smiles": "O=C(NNc1nc2c(F)cccc2n2cccc12)c1cnccn1", "growth": "11.6%"},
      {"smiles": "C[C@H]1[C@H](C)CC[C@]2(C(=O)NCC#CCN3CCN(C)CC3)CC[C@]3(C)C(=CC[C@@H]4[C@@]5(C)Cc6c([nH]c7ccccc67)C(C)(C)[C@@H]5CC[C@]43C)[C@H]12", "growth": "3.53% (active)"},
      {"smiles": "CCOC(=O)C1=C(C)NC(SCc2cc(=O)oc3ccc(F)cc23)=N[C@@H]1c1cccc2ccccc12", "growth": "105%"},
      {"smiles": "COc1cccc2c1c1nc3cc(C)c(C)cc3nc1n2CCN(C)C", "growth": "7.95% (active)"},
      {"smiles": "NC(=O)Nc1ccc(-n2cnc3cc(-c4ccc(O)cc4)ccc32)cc1", "growth": "102%"},
      {"smiles": "COc1ccc(C(=O)c2cc(C)c(OC)c(C)c2)c(OC)c1OC(=O)C(Cl)Cl", "growth": "2.25% (active)"},
      {"smiles": "C[C@H]1[C@H](C)CC[C@]2(C(=O)Nc3ccc4ncccc4c3)CC[C@]3(C)C(=CC[C@@H]4[C@@]5(C)CCCNC(C)(C)[C@@H]5CC[C@]43C)[C@H]12", "growth": "-79.8% (active)"},
      {"smiles": "COc1ccc2c(c1)C(=O)CC(c1ccccc1OC)O2", "note": "(stereo not given)", "growth": "100%"},
      {"smiles": "CCCCCN1C=C/C(=C\\C(=O)N2CCCc3ccccc32)c2ccccc21", "growth": "91.9%"},
      {"smiles": "COc1ccc(Cc2cnc(NC(=O)c3ccc4c(c3)OCCO4)s2)cc1", "growth": "6.33% (active)"},
      {"smiles": "CCN1C(=O)/C(=C/C(=O)OC)S/C1=N\\NC(=O)c1cc2ccc1/C=C\\c1ccc(cc1)/C=C\\2", "growth": "104%"},
      {"smiles": "Cc1ccc(C(=O)/C(=C\\c2ccc([N+](=O)[O-])cc2)S(=O)Cc2ccc(Cl)cc2)cc1", "note": "(stereo not given)", "growth": "30%"},
      {"smiles": "CNCCOc1nc2c3cnccc3cc(-c3cc(OC)c(OC)c(OC)c3)c2c2ccncc12", "growth": "-46.8% (active)"},
      {"smiles": "CCCCCCCCO/N=C\\c1c2c(O)c3c(O)c(C)c4c(c3c1O)C(=O)C(C)(O/C=C\\C(OC)C(C)C(OC(C)=O)C(C)C(O)C(C)C(O)C(C)/C=C\\C=C(\\C)C(=O)N2)O4", "note": "(stereo not given)", "growth": "3.79% (active)"},
      {"smiles": "O=C1/C=C/[C@@H](O)[C@@H]2C[C@@H](O)C[C@H]2/C=C/CCC[C@H](CCc2cccc3ccccc23)O1", "growth": "12.2%"},
      {"smiles": "CCOC(=O)CCN(CC(C)C)C(=S)Nc1ccccc1", "growth": "107%"},
      {"smiles": "COC(=O)CNC(=O)[C@]12CCC(C)(C)C[C@H]1C1=CC[C@@H]3[C@@]4(C)Cc5c([nH]c6ccccc56)C(C)(C)[C@@H]4CC[C@@]3(C)[C@]1(C)CC2", "growth": "87.7%"},
      {"smiles": "COc1cccc(C(=O)NNc2nc(Cl)nc(N3CCN(C(c4ccccc4)c4ccccc4)CC3)n2)c1", "growth": "102%"},
      {"smiles": "Cc1nn(-c2ccccc2)c(Cl)c1/C=C/C(=O)c1ccc(F)cc1", "growth": "98%"},
      {"smiles": "O=C1OC(Cc2ccccc2)C1c1ccccc1", "note": "(stereo not given)", "growth": "107%"},
      {"smiles": "CCNC(=O)Oc1ccc(/C(=C(\\C)c2ccccc2)c2ccc(OCCN(CC)CC)cc2)cc1", "growth": "86.6%"},
      {"smiles": "CCCN1[C@@H]2CC[C@H]1/C(=C\\c1ccc(OC)c(OC)c1)C(=O)/C2=C/c1ccc(OC)c(OC)c1", "growth": "39.6%"},
      {"smiles": "O=C1c2c(c3c4cccc(F)c4[nH]c3c3ccc4ccccc4c23)C(=O)N1O", "growth": "10.9%"},
      {"smiles": "CC(=O)N1N=C(c2ccc(-n3ccc(C(F)(F)F)n3)c(F)c2)CC1c1ccc[nH]1", "note": "(stereo not given)", "growth": "103%"},
      {"smiles": "Cc1ccc(/C=C(/C#N)n2nnc3cccc(F)c32)cc1", "growth": "-34.8% (active)"},
      {"smiles": "O=C1/C=C/[C@@H](O)[C@@H]2C[C@@H](O)C[C@H]2/C=C/CCC[C@H](CCc2ccc3ncccc3c2)O1", "growth": "15%"},
      {"smiles": "Cc1c(C(=O)NCCC(=O)NO)sc2ncnc(Nc3ccc(NC(=O)Nc4cccc(C(F)(F)F)c4)cc3)c12", "growth": "99.4%"},
      {"smiles": "Oc1ccc(C2c3ccccc3Oc3ccccc32)c2cccnc12", "growth": "2.23% (active)"},
      {"smiles": "CCN(CC)CC[n+]1cc2cc(OC)c(OC)cc2c2ccc3cc4c(cc3c21)OCO4", "growth": "-65.7% (active)"},
      {"smiles": "CC(=O)[C@@H]1CC[C@]2(C(N)=O)CC[C@]3(C)[C@H](CC[C@@H]4[C@@]5(C)CCCNC(C)(C)[C@@H]5CC[C@]43C)[C@@H]12", "growth": "86.2%"},
      {"smiles": "CCCOc1ccc(/C=N/Nc2cc(C)nc3ccc(Cl)cc23)cc1", "growth": "-37.5% (active)"},
      {"smiles": "CCN1Cc2nc3sc(C)c(C)c3c(=O)n2C=C1C", "growth": "115%"},
      {"smiles": "N#C/C(=C\\c1c(-c2ccccc2)[nH]c2ccccc12)C(=O)c1ccc(Cl)cc1", "growth": "18.2%"},
      {"smiles": "NS(=O)(=O)c1ccc(Cn2c(SCC(=O)N/N=C/c3ccccc3O)nc3ccccc3c2=O)cc1", "growth": "49.1%"}
    ]}
  ]
}
